Results reported in PubChem BioAssay AID1159580 (chemical genetic matrix, 2015).
The campaign covered roughly 5,500 compounds. About 2,000 (36%) were called active. Not shown: some 18% with an inconclusive outcome. Rule as the data show it: active = normalized growth mostly below about 0.91 (no sharp cut-off); inconclusive = no clear call, values can overlap the other calls; inactive = mostly above about 0.92. This is one part of the list.

Assay: chemical genetic growth profiling, strain panel (AID 1159580);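 also: tested at 20 µM; growth read once vehicle control cultures reached saturation at 30 °C; 1 = growth at the plate median or of vehicle wells; lower values mean less growth of the strain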
Conditions: S. cerevisiae deletion strains, growth OD

Measured: normalized growth

CC(=O)Nc1cccc(O)c1
inactive: locus YAL013W, strain DEP1, active compounds read low 1 | locus YAL021C, strain ccr4, active compounds read low 1.01 | locus YAL026C, strain drs2, active compounds read low 1.03 | locus YAL030W, strain snc1, active compounds read low 1.01 | locus YBL061C, strain skt5, active compounds read low 1.01 | locus YBR009C, strain hhf1, active compounds read low 0.984 | locus YBR021W, strain FUR4, active compounds read low 1.01 | locus YBR023C, strain chs3, active compounds read low 1.03 | locus YBR171W, strain sec66, active compounds read low 1.02 | locus YBR229C, strain ROT2, active compounds read low 1.01 | locus YBR231C, strain swc5, active compounds read low 1 | locus YBR279W, strain paf1, active compounds read low 1.02 | locus YCL011C, strain gbp2, active compounds read low 1.04 | locus YCL016C, strain dcc1, active compounds read low 1.05 | locus YCL029C, strain bik1, active compounds read low 0.993 | locus YCL061C, strain MRC1, active compounds read low 1.01 | locus YCL069W, strain vba3, active compounds read low 1.01 | locus YCR088W, strain abp1, active compounds read low 1.02 | locus YDL005C, strain med2, active compounds read low 1.02 | locus YDL035C, strain GPR1, active compounds read low 0.992 | locus YDL040C, strain nat1, active compounds read low 0.999 | locus YDL074C, strain BRE1, active compounds read low 1.02 | locus YDL101C, strain DUN1, active compounds read low 1.02 | locus YDL134C, strain PPH21, active compounds read low 0.983 | locus YDL185W, strain tfp1, active compounds read low 0.993 | locus YDL192W, strain arf1, active compounds read low 1.01 | locus YDR001C, strain nth1, active compounds read low 1.01 | locus YDR069C, strain doa4, active compounds read low 1.03 | locus YDR101C, strain arx1, active compounds read low 0.989 | locus YDR137W, strain rgp1, active compounds read low 1.03 | locus YDR150W, strain NUM1, active compounds read low 0.998 | locus YDR159W, strain sac3, active compounds read low 0.954 | locus YDR162C, strain NBP2, active compounds read low 0.999 | locus YDR195W, strain ref2 0.986 | locus YDR297W, strain sur2, active compounds read low 0.998 | locus YDR318W, strain mcm21, active compounds read low 1.01 | locus YDR334W, strain swr1, active compounds read low 1.02 | locus YDR335W, strain msn5, active compounds read low 1.01 | locus YDR388W, active compounds read low 0.998 | locus YDR392W, strain spt3, active compounds read low 0.99 | locus YDR502C, strain sam2, active compounds read low 0.986 | locus YEL003W, strain gim4, active compounds read low 1 | locus YEL037C, strain rad23, active compounds read low 1 | locus YEL061C, strain CIN8 (second series), active compounds read low 1 | locus YEL061C, strain CIN8, active compounds read low 1.01 | locus YER015W, strain faa2, active compounds read low 1.02 | locus YER016W, strain bim1, active compounds read low 1.03 | locus YER110C, active compounds read low 1 | locus YER111C, strain swi4, active compounds read low 1.01 | locus YER155C, strain BEM2 (second series), active compounds read low 0.999 | locus YER155C, strain BEM2, active compounds read low 1.01 | locus YER167W, strain BCK2, active compounds read low 1 | locus YFR010W, strain ubp6, active compounds read low 0.994 | locus YGL078C, strain dbp3, active compounds read low 0.994 | locus YGL086W, strain mad1, active compounds read low 0.99 | locus YGL167C, strain pmr1, active compounds read low 1.01 | locus YGL173C, strain kem1, active compounds read low 0.987 | locus YGL227W, strain vid30, active compounds read low 1.02 | locus YGL240W, strain doc1, active compounds read low 0.977 | locus YGL248W, strain PDE1, active compounds read low 1.02 | locus YGL253W, strain hxk2, active compounds read low 1.04 | locus YGR078C, strain PAC10, active compounds read low 1.01 | locus YGR135W, strain pre9, active compounds read low 1.02 | locus YGR252W, strain gcn5, active compounds read low 1 | locus YHR013C, strain ard1, active compounds read low 1.04 | locus YHR027C, strain rpn1, active compounds read low 1.01 | locus YHR030C, strain SLT2, active compounds read low 1 | locus YHR079C, strain IRE1 (second series), active compounds read low 0.997 | locus YHR094C, strain hxt1, active compounds read low 0.997 | locus YHR129C, strain ARP1, active compounds read low 1.01 | locus YHR142W, strain chs7, active compounds read low 1.04 | locus YHR200W, strain rpn10, active compounds read low 0.996 | locus YIL066C, strain RNR3, active compounds read low 1 | locus YIL073C, strain SPO22, active compounds read low 1.02 | locus YIL125W, strain kgd1, active compounds read low 0.994 | locus YIR030C, strain dcg1, active compounds read low 0.991 | locus YJL092W, strain hpr5, active compounds read low 1.01 | locus YJL095W, strain BCK1 (second series), active compounds read low 1.03 | locus YJL095W, strain BCK1, active compounds read low 1.03 | locus YJL115W, strain asf1, active compounds read low 1.02 | locus YJL129C, strain trk1, active compounds read low 1.04 | locus YJL134W, strain LCB3, active compounds read low 1.02 | locus YJL154C, strain vps35, active compounds read low 1.01 | locus YJL164C, strain tpk1, active compounds read low 1.03 | locus YJL166W, strain qcr8, active compounds read low 0.982 | locus YJL168C, strain set2, active compounds read low 1.02 | locus YJL187C, strain SWE1 (second series), active compounds read low 1.02
